Compounds without any hit were thinned out: in the full panel of roughly 83,000, 20% have a hit.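 Method: cells in 96-well plates; compound added at one concentration; 48 h incubation; percent growth measured; values under 10 scored active.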 The source made the active and inactive calls.
Columns and labels:
Test in all cases: NCI-60 one-dose screen, 48 h (100 = growth as untreated, 0 = no growth, -100 = all killed)
Settings in all cases: 10 µM unless noted
SK-MEL-2 melanoma = tested on: SK-MEL-2 melanoma
EKVX NSCLC = tested on: EKVX NSCLC
SN12C renal = tested on: SN12C renal
UO-31 renal = tested on: UO-31 renal
TK-10 renal = tested on: TK-10 renal
ACHN renal = tested on: ACHN renal
CAKI-1 renal = tested on: CAKI-1 renal
A498 renal = tested on: A498 renal
CCRF-CEM leukemia = tested on: CCRF-CEM leukemia
MOLT-4 leukemia = tested on: MOLT-4 leukemia

Measured: growth

COc1cc(O)c2c(=O)c3c(CC=C(C)C)cc(OC)c(O)c3oc2c1
inactive: SK-MEL-2 melanoma 29.1% | EKVX NSCLC 53.7% | SN12C renal 40.2% | UO-31 renal 43.7% | TK-10 renal 66.6% | ACHN renal 50.3% | CAKI-1 renal 44% | A498 renal 31.1% | CCRF-CEM leukemia 16.5% | MOLT-4 leukemia 25.6%

O=C(c1cccc(N2CCOCC2)n1)c1c[nH]c2ccccc12
inactive: SK-MEL-2 melanoma 103% | EKVX NSCLC 76.3% | SN12C renal 89.9% | UO-31 renal 66.9% | TK-10 renal 120% | ACHN renal 86.5% | CAKI-1 renal 76% | A498 renal 85.2% | CCRF-CEM leukemia 97.2% | MOLT-4 leukemia 100%

O=[N+]([O-])c1c(O)c(Cl)cc(Cl)c1Cl
inactive: SK-MEL-2 melanoma 113% | EKVX NSCLC 107% | SN12C renal 101% | UO-31 renal 93.6% | TK-10 renal 96.8% | ACHN renal 103% | CAKI-1 renal 102% | A498 renal 110% | CCRF-CEM leukemia 106% | MOLT-4 leukemia 100%

O=C1Nc2ccccc2/C1=N/N1C(=O)CN(CCCl)C1=O
inactive: SK-MEL-2 melanoma 103% | EKVX NSCLC 102% | SN12C renal 94.2% | UO-31 renal 86% | TK-10 renal 102% | ACHN renal 107% | CAKI-1 renal 89.1% | A498 renal 95.6% | CCRF-CEM leukemia 99.3% | MOLT-4 leukemia 99.9%

CCCCCCCCn1ccc2cc(NC(=O)CN=[N+]=[N-])ccc21
inactive: SK-MEL-2 melanoma 99.3% | EKVX NSCLC 84.9% | SN12C renal 107% | UO-31 renal 70% | TK-10 renal 111% | ACHN renal 104% | CAKI-1 renal 93.3% | A498 renal 96.7% | CCRF-CEM leukemia 39% | MOLT-4 leukemia 93.3%

COC1C(O)CC(OC2CC(OC3CC(O[C@@H]4C(=O)c5c(cc6cc(OC7CC(OC8CC(O)C(O)C(C)O8)C(O)C(C)O7)c(C)c(O)c6c5O)CC4[C@H](OC)[C@@H](O)C(C)=O)OC(C)C3O)OC(C)C2O)OC1C (some centres undefined)
inactive: EKVX NSCLC 19.8% | SN12C renal 17% | CAKI-1 renal 29.3% | CCRF-CEM leukemia 16.6%
active: SK-MEL-2 melanoma -37.7% | UO-31 renal 0.176% | TK-10 renal -1.06% | ACHN renal 0.949% | A498 renal -78.8% | MOLT-4 leukemia -2.23%

C=C(C)[C@@H]1CC[C@]2(C(=O)N3CCN(C)CC3)CC[C@]3(C)[C@H](CC[C@@H]4[C@@](C)(CCC(=O)O)[C@H](C(=C)C)CC[C@]43C)[C@@H]12
inactive: SK-MEL-2 melanoma 92.2% | EKVX NSCLC 86% | SN12C renal 85.9% | UO-31 renal 50.5% | TK-10 renal 94.3% | ACHN renal 82.8% | CAKI-1 renal 63.1% | A498 renal 53% | CCRF-CEM leukemia 70.7% | MOLT-4 leukemia 61.2%

Clc1cccc(C2Cc3cnccc3-c3[nH]c4ccncc4c32)c1 (centres undefined)
inactive: SK-MEL-2 melanoma 61% | EKVX NSCLC 42.9% | SN12C renal 56.4% | UO-31 renal 39.1% | TK-10 renal 53.3% | ACHN renal 42.1% | CAKI-1 renal 50.8% | A498 renal 39% | CCRF-CEM leukemia 49.7%
active: MOLT-4 leukemia 9.28%

Cc1cc(C(=O)CCCC(=O)c2cc(C)c(O)c(C)c2)cc(C)c1O
inactive: SK-MEL-2 melanoma 101% | EKVX NSCLC 111% | SN12C renal 97.8% | UO-31 renal 83.6% | TK-10 renal 105% | ACHN renal 91% | CAKI-1 renal 93.5% | A498 renal 91.9% | CCRF-CEM leukemia 96.6% | MOLT-4 leukemia 106%

CCCN(CCSSCCNc1nc(N(C)O)nc(N(C)O)n1)c1nc(N(C)O)nc(N(C)O)n1
inactive: SK-MEL-2 melanoma 69.8% | EKVX NSCLC 54.3% | SN12C renal 69.7% | UO-31 renal 52.3% | TK-10 renal 71% | ACHN renal 45.3% | CAKI-1 renal 31.9% | A498 renal 64.4% | MOLT-4 leukemia 47.3%
active: CCRF-CEM leukemia 9.07%

C=CN(C(=O)N1CCN(c2cc3c(cc2F)c(=O)c(C(=O)O)cn3C2CC2)CC1)c1nc(-c2ccccc2)cs1
active: CAKI-1 renal -82.3%
inactive: SK-MEL-2 melanoma 88.3% | EKVX NSCLC 109% | SN12C renal 92.8% | UO-31 renal 84.7% | TK-10 renal 105% | ACHN renal 91.1% | A498 renal 76% | CCRF-CEM leukemia 93.2% | MOLT-4 leukemia 88.2%

O=C(/C=C/c1cn(-c2ccccc2)nc1-c1ccccc1)CCC(=O)NO
inactive: SK-MEL-2 melanoma 99% | EKVX NSCLC 111% | SN12C renal 102% | UO-31 renal 87.7% | TK-10 renal 104% | ACHN renal 106% | CAKI-1 renal 94.5% | A498 renal 105% | CCRF-CEM leukemia 93.2% | MOLT-4 leukemia 79.9%

COc1cc(C=Nc2oc(-c3ccccc3)c(-c3ccccc3)c2C#N)cc(CN2CCCC2)c1O
inactive: SK-MEL-2 melanoma 105% | EKVX NSCLC 91.8% | SN12C renal 91.8% | UO-31 renal 68% | TK-10 renal 123% | ACHN renal 85.1% | CAKI-1 renal 77.3% | A498 renal 64.4% | MOLT-4 leukemia 104%
